We go through 15 compounds from PubChem BioAssay (Tox21).

Where “and” joins values, the source holds several entries; their conditions need not be identical. Identical values can stand only once. Calls of active or inactive are those of the source. Unless noted, calls follow the shape of the dose curve; as a rule, active = well fitted curve in the direction sought with a large enough effect in the repeat runs; inconclusive = weak or mixed curves; inactive = no such curve, though single readings can be large; an effect the other way counts as inactive or inconclusive.

Experiment [1] can be described thus: qHTS assay to identify small molecule antagonists of the glucocorticoid receptor (GR) signaling pathway - cell viability counter screen (AID 720693; also: nearly all actives have a fitted effect of over 55% in size; also: potency is read from the fitted curve at half-maximal effect). (Quantitative high-throughput screening tests each substance at several concentrations.)
Experiment [2] is described as follows: qHTS assay to identify small molecule antagonists of the androgen receptor (AR) signaling pathway - cell viability counter screen (AID 743033; also: nearly all actives have a fitted effect of over 45% in size; also: potency is read from the fitted curve at half-maximal effect).
The nature of experiment [3]: qHTS assay to identify small molecule antagonists of the androgen receptor (AR) signaling pathway using the MDA cell line - cell viability counter screen (AID 743041; also: nearly all actives have a fitted effect of over 45% in size). The procedure, abridged:
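Compound exposure lasted 16 h at 37C in MDA-kb2 AR-luc cells stimulated with R1881. Protease-based CellTiter-Fluor reagent was applied for the final 30 min and fluorescence measured.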

The subject of experiment [4] is thyroid hormone receptor (rat, GH3 cells). Kind of experiment: qHTS assay to identify small molecule agonists of the thyroid receptor (TR) signaling pathway (AID 743066; calls by dose curve).
Experiment [5] addresses Estrogen receptor (Homo sapiens) (UniProt P03372). In words: qHTS assay to identify small molecule antagonists of the estrogen receptor alpha (ER-alpha) signaling pathway (AID 743069; active = well fitted curve in the direction sought with a large enough effect in the signal ratio in the repeat runs, not every such curve was filed as active; inconclusive = weak or mixed curves, or effect the other way; inactive = no such curve, though single readings can be large or run the other way; the % refers to the signal ratio). An outline of the steps:
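In this cell-based reporter format, GripTite HEK293 cells harbouring ER-alpha-UAS-bla were grown overnight with 2% charcoal-stripped FBS, dosed with DMSO-dissolved compounds, then challenged with 17beta-estradiol. After 18 hr at 37C, beta-lactamase activity was detected by FRET fluorescence.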

Experiment [6] can be described thus: qHTS assay to identify small molecule antagonists of the estrogen receptor alpha (ER-alpha) signaling pathway - cell viability counter screen (AID 743074; calls by dose curve; also: nearly all actives have a fitted effect of over 45% in size; also: potency is read from the fitted curve at half-maximal effect).
Experiment [7] deals with Estrogen receptor (Homo sapiens) (UniProt P03372). Kind of experiment: qHTS assay to identify small molecule agonists of the estrogen receptor alpha (ER-alpha) signaling pathway (AID 743075; calls by dose curve; also: potency is read from the fitted curve at half-maximal effect).
Chain of Estrogen receptor (Homo sapiens) (P03372 whole entry, looked up): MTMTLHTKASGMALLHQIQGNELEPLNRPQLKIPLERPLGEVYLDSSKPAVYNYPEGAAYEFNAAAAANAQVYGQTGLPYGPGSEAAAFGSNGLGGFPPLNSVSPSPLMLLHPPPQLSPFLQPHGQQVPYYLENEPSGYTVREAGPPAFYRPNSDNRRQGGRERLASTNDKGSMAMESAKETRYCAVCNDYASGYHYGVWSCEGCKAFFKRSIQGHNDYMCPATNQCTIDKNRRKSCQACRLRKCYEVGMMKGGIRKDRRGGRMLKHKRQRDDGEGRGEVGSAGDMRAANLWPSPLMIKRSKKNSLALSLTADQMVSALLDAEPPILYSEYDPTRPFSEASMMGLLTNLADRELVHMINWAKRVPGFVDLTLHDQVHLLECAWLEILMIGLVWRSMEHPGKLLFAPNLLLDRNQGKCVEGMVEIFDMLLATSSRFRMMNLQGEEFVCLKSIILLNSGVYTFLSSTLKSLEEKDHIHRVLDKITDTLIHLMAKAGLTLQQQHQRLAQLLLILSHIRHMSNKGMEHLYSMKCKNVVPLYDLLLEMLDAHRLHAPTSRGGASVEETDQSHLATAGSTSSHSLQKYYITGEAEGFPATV
For experiment [8] the target is unchanged. In words: qHTS assay to identify small molecule agonists of the estrogen receptor alpha (ER-alpha) signaling pathway using the BG1 cell line (AID 743079). Also: nearly all actives have a fitted effect of over 20% in size. Also: potency is read from the fitted curve at half-maximal effect. The note with it: BG1Luc4E2 cells, ERE-luciferase agonist, 22 h; activation: at 70.3 µM (top of the series).
Experiment [9] in a line: qHTS assay to identify small molecule antagonists of the estrogen receptor alpha (ER-alpha) signaling pathway using the BG1 cell line (AID 743080; calls by dose curve;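 also: BG1 cells stimulated with 17beta-estradiol alongside compound; nearly all actives have a fitted effect of over 25% in size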). As to conditions: BG1Luc4E2 ERE-luciferase antagonist mode, luminescence; activity change, negative = inhibition: at 70.3 µM (top of the series). An outline of the steps:
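BG1-Luc-4E2 cells (endogenous full-length ER-alpha, 4xERE luciferase) hormone-starved 5 days in charcoal-stripped FBS, plated 4,000/well for 24 h, then compound plus 17beta-estradiol for 21.5 h at 37 C; ONE-Glo luminescence read.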

Experiment [10] can be described thus: qHTS assay to identify small molecule antagonists of the estrogen receptor alpha (ER-alpha) signaling pathway using the BG1 cell line - cell viability counter screen (AID 743081).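 Also: compound given together with 17beta-estradiol as the ER stimulus; nearly all actives have a fitted effect of over 45% in size.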 Also: potency is read from the fitted curve at half-maximal effect.
A further experiment has as its target Aromatase (Homo sapiens) (UniProt P11511). In words: qHTS assay to identify aromatase inhibitors (AID 743083). Also: nearly all actives have a fitted effect of over 55% in size. Also: potency is read from the fitted curve at half-maximal effect.
Experiment [11] is described as follows: qHTS assay for identifying genotoxic compounds that show differential cytotoxicity against isogenic chicken DT40 cell lines with known DNA damage response pathways - Rev3 mutant cell line (AID 743014). Also: nearly all actives have a fitted effect of over 55% in size. Also: potency is read from the fitted curve at half-maximal effect.
A short description of experiment [12]: qHTS assay for identifying genotoxic compounds that show differential cytotoxicity against isogenic chicken DT40 cell lines with known DNA damage response pathways - Rad54/Ku70 mutant cell line (AID 743015). Also: nearly all actives have a fitted effect of over 60% in size. Also: potency is read from the fitted curve at half-maximal effect.
The target of experiment [13] is Androgen receptor (Homo sapiens) (UniProt P10275). Kind of experiment: qHTS assay to identify small molecule agonists of the androgen receptor (AR) signaling pathway (AID 743036; active = well fitted activation curve with a large enough effect in the signal ratio in the repeat runs, with a control signal flat, not every such curve was filed as active; inconclusive = weak or mixed curves, or effect the other way; inactive = no such curve, though single readings can be large or run the other way; the % refers to the signal ratio). An outline of the steps:
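Following a 4 h settling period, AR-UAS-bla HEK293 cells were dosed with compounds for 16 h at 37C. A 2 h room-temperature incubation with LiveBLAzer B/G FRET substrate preceded the fluorescence measurement.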

The target is the same in experiment [14]. Kind of experiment: qHTS assay to identify small molecule agonists of the androgen receptor (AR) signaling pathway using the MDA cell line (AID 743040; also: nearly all actives have a fitted effect of over 20% in size; also: potency is read from the fitted curve at half-maximal effect). An outline of the steps:
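Testing was done with the MDA-kb2 AR-luc line, a human breast carcinoma stably transfected with MMTV-luciferase containing AR and GR response elements. Cells were exposed 16 h at 37C before ONE-Glo luminescence detection.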

Experiment [15] shares this target. In words: qHTS assay to identify small molecule antagonists of the androgen receptor (AR) signaling pathway using the MDA cell line (AID 743042; also: nearly all actives have a fitted effect of over 55% in size). The procedure, abridged: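 MDA-kb2 breast carcinoma cells carrying MMTV-luciferase (AR/GR responsive) were co-treated with compounds and the agonist R1881 for 16 h at 37C. Inhibition read as ONE-Glo luminescence; CellTiter-Fluor fluorescence measured in parallel for cytotoxicity.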

The nature of experiment [16]: qHTS assay for identifying genotoxic compounds that show differential cytotoxicity against isogenic chicken DT40 cell lines with known DNA damage response pathways - wild type cell line (AID 743012). Also: potency is read from the fitted curve at half-maximal effect; nearly all actives have a fitted effect of over 60% in size. The procedure, abridged:
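Viability of DNA repair-proficient chicken DT40 cells was assessed by CellTiter-Glo luminescence following 40 h compound exposure at 37 C/5% CO2.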

The target in experiment [17] is Androgen receptor (Homo sapiens) (UniProt P10275). Kind of experiment: qHTS assay to identify small molecule antagonists of the androgen receptor (AR) signaling pathway (AID 743035; active = well fitted inhibition curve with a large enough effect in the signal ratio in the repeat runs, not every such curve was filed as active; inconclusive = weak or mixed curves, or effect the other way; inactive = no such curve, though single readings can be large or run the other way; the % refers to the signal ratio; also: potency is read from the fitted curve at half-maximal effect). The procedure, abridged:
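Reporter HEK293 cells were exposed to compounds and R1881 overnight (16 h, 37C); beta-lactamase activity was then quantified by FRET fluorescence.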

The nature of experiment [18]: qHTS assay to identify small molecule antagonists of the thyroid receptor (TR) signaling pathway - cell viability counter screen (AID 743064). Also: nearly all actives have a fitted effect of over 50% in size. Also: potency is read from the fitted curve at half-maximal effect. The procedure, abridged:
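CellTiter-Fluor readout, 30 min at 37 °C/5% CO2, following 23.5 h incubation of GH3.TRE-Luc cells with test compound and 1 nM T3 (final).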

The nature of experiment [19]: qHTS assay to identify small molecule antagonists of the thyroid receptor (TR) signaling pathway (AID 743065). Also: nearly all actives have a fitted effect of over 55% in size. Also: potency is read from the fitted curve at half-maximal effect. An outline of the steps: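 GH3.TRE-Luc rat pituitary cells (two TREs driving luciferase) were dosed with compound, then stimulated with 1 nM T3 (final) for 23.5 h at 37 C. ONE-Glo luminescence was the read-out, with CellTiter-Fluor fluorescence as the cytotoxicity counter-screen.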

Chain of Aromatase (Homo sapiens) (P11511 whole entry, looked up): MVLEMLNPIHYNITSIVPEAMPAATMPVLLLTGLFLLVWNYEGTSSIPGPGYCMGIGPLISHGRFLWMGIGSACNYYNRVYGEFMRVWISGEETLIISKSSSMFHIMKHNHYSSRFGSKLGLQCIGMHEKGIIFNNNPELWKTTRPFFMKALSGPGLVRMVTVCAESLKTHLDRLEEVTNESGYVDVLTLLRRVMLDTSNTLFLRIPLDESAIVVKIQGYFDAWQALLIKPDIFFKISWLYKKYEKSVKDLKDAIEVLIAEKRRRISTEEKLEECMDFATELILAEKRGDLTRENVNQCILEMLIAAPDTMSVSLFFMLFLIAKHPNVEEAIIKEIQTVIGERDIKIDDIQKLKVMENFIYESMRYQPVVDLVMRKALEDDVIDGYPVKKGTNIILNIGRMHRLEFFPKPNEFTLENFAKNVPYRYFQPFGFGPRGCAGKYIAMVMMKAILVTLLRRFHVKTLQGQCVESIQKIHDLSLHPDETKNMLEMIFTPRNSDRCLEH
Chain of Androgen receptor (Homo sapiens) (P10275 whole entry, looked up): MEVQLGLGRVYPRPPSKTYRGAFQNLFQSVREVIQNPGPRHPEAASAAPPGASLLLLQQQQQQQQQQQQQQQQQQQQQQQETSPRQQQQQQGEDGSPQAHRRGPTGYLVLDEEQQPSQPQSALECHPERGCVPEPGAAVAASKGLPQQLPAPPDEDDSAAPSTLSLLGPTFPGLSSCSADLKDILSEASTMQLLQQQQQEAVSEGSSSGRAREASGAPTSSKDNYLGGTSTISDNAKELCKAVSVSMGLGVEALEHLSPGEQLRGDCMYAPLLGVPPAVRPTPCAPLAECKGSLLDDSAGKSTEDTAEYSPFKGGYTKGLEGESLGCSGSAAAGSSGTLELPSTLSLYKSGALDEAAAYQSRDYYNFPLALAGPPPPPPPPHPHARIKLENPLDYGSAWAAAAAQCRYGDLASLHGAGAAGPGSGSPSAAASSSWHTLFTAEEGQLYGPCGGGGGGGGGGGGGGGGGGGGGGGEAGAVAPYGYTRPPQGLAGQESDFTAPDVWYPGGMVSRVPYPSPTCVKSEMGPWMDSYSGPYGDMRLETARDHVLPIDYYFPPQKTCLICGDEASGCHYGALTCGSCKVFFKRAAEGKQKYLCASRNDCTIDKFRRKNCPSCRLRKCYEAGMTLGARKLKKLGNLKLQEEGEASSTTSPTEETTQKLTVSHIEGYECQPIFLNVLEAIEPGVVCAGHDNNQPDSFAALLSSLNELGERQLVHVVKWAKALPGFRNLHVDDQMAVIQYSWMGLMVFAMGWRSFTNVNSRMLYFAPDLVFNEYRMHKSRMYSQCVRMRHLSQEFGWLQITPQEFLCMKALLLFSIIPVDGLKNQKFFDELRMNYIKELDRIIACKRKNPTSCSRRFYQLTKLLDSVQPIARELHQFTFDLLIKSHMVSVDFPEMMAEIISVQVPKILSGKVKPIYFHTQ

As to `COC(=O)CC(C)CCC=C(C)C` (stereo not given), the Potency entry in experiment [1], in [2], in [3], in experiment [4], in experiment [5] and in [6] was “inactive” throughout. The Potency entry (in experiment [7]; in experiment [8]; in experiment [9]; in experiment [10]; with Aromatase (Homo sapiens)) was “inactive” in each case.
Regarding `CN1[C@@H]2CC[C@H]1CC(OC(=O)C(CO)c1ccccc1)C2` (stereo not given in full), the Potency entry (in experiment [1]; in experiment [2]; in [3]; in experiment [6]; in experiment [10]; with Aromatase (Homo sapiens)) was “inactive” in each case.
For `Oc1ccc(-c2ccccc2)c(Cl)c1`, the Potency entry in [1], in experiment [3], in [15], in [4], in experiment [6] and in experiment [9] was “inactive” throughout. The Potency entry (in [10]; with Aromatase (Homo sapiens)) was “inactive” throughout. For the same compound, the Potency in experiment [11] is 30.6 µM (active); in [12] it was 30.6 µM (active); in [14] it was 68.6 µM (active); in experiment [7], 61.6 µM [inconclusive] (active); in experiment [8] it was 54.5 µM (active). The compound was called inactive in experiment [13].
Turning to `COC(=O)C1=C(C)NC(C)=C(C(=O)OCCCN2CCC(c3ccccc3)(c3ccccc3)CC2)C1c1cccc([N+](=O)[O-])c1` (stereo not given), the Potency in [16] was 4.73 µM (active); in experiment [11], 6.68 µM (active); in [12], 6.68 µM (active); in experiment [2] it was 21.3 µM (active); in [17] it was 16.9 µM (active); in experiment [18] it was 11.9 µM (active). Besides, in experiment [14], the Potency result was “inactive”.
With `CCN(CC)CCCN(c1ccccc1)C1Cc2ccccc2C1`, the Potency in experiment [1] was 23.9 µM (active); in [11], 0.944 µM (active); in experiment [12], 1.5 µM (active); in experiment [18], 2.98 µM (active); in experiment [6] it was 19 µM (active); in [10], 29.8 µM (active). Further, the Potency with Aromatase (Homo sapiens) is 26.6 µM (active). The Potency entry in [7] is “inactive”.
With `CCOC(=O)COc1ccc(C)cc1`, the Potency result in experiment [1], in experiment [12], in [2], in [18], in experiment [5] and in experiment [6] was “inactive” throughout. The Potency entry (in [7]; in [8]; in experiment [9]; in experiment [10]; with Aromatase (Homo sapiens)) was “inactive” in each case.
For the compound `CCOC(=O)[C@@](C)(N)Cc1ccc(O)c(O)c1`, the Potency entry in experiment [1], in [11], in experiment [12], in [18], in experiment [19] and in experiment [4] was “inactive” throughout. For the same compound, the Potency result in experiment [5], in experiment [6], in [7], in experiment [8], in experiment [9] and in experiment [10] was “inactive” in each case. The Potency result with Aromatase (Homo sapiens) is “inactive”.
As for `COC(=O)[C@]1(C)CCC[C@@]2(C)[C@H]1CC=C1C=C(C(C)C)CC[C@@H]12`, the Potency result in [1], in [2], in [3], in [4], in [6] and in experiment [10] was “inactive” each time. Moreover, the values for the Potency in experiment [12], in [18] and in experiment [19] were 61.1 µM (active), 48.6 µM (active) and 43.3 µM (active), respectively.
For the compound `CC(=O)Oc1ccc(C2(c3ccc(OC(C)=O)cc3)C(=O)Nc3ccccc32)cc1`, the Potency entry in [1], in experiment [11], in experiment [2], in [4], in experiment [5] and in [6] was “inactive” each time. The Potency entry (in [7]; with Aromatase (Homo sapiens)) was “inactive” throughout. The Potency in experiment [10] was 841 nM (active) and 1.19 µM (active).
In the case of `C=CC(C)(CCC=C(C)C)OC(=O)/C=C/c1ccccc1` (stereo not given), the Potency entry in [1], in [17], in [14], in experiment [3], in [15] and in [18] was “inactive” each time. Also, the Potency result (in experiment [5]; in [6]; in experiment [7]; in experiment [9]; in experiment [10]; with Aromatase (Homo sapiens)) was “inactive” throughout. In addition, the outcome in [13] was inactive. Further, the Potency in experiment [8] is 61.1 µM (active).
With `CN(C)CCOC(c1ccccc1)c1ccccc1` (tested in a mixture with another compound), the Potency entry in experiment [1], in [14], in experiment [4], in [5], in experiment [7] and in experiment [8] was “inactive” throughout. For the same compound, the Potency entry in experiment [9] is “inactive”. In addition, the Potency in experiment [19] was 61.6 µM (active); in experiment [6], 49.3 µM (active).
As for `CCc1ccc(O)c(C(C)(C)C)c1`, the Potency result in experiment [1], in [4], in [5], in experiment [6], in [9] and in [10] was “inactive” each time. Besides, the Potency in experiment [11] is 30.6 µM (active); in [12] it was 30.6 µM (active); in [19], 61.1 µM (active); in [8] it was 27.3 µM (active); with Aromatase (Homo sapiens), 68.6 µM (active).
As for `CCCCCCCC/C=C\CCCCCCCC(=O)N(C)CC(=O)O`, the Potency in experiment [1] is 49 µM (active); in experiment [12], 27.3 µM (active); in experiment [18] it was 30.6 µM (active); in experiment [19], 61.1 µM (active). Moreover, the Potency entry in experiment [8], in experiment [9] and in experiment [10] was “inactive” each time.
For the compound `c1ccc(Sc2ccccc2)cc1`, the Potency entry in experiment [1], in experiment [17], in [14], in experiment [3], in experiment [15] and in experiment [19] was “inactive” each time. Moreover, the Potency result in experiment [4], in experiment [5], in experiment [6], in [7], in experiment [8] and in experiment [9] was “inactive” throughout. For the same compound, the Potency result (in experiment [10]; in the experiment with Aromatase (Homo sapiens)) was “inactive” in each case. Also, the Potency in experiment [11] is 68.6 µM (active). In experiment [13], the result was inactive.
Turning to `O=C(O)Cc1ccc(OCCNC[C@H](O)c2ccccc2)cc1`, the Potency result in experiment [1], in experiment [2], in experiment [14], in [3], in [15] and in [18] was “inactive” each time. Moreover, the Potency result in experiment [19], in [4], in experiment [5], in experiment [6], in experiment [7] and in experiment [8] was “inactive” each time. The Potency entry (in experiment [9]; in [10]; with Aromatase (Homo sapiens)) was “inactive” throughout.
